The list is not random: actives were taken first. Their share in the collection is about 19%.
RORgamma inh: inhibitors of mouse ROR gamma transcriptional activity. AID 2551. Potency, µM (titrated, usually from 53.6 µM), without a hit: at the top dose activity change, negative = inhibition, actives largely listed as inhibitors. P51450. Drosophila S2 Gal4-RORgamma UAS-luciferase reporter, 20 h. actives 5.4% (n = 310,000); note: nearly all actives have a fitted effect of over 60% in size
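Drosophila S2 cells stably expressing Gal4-DBD/mouse RORγ fusion under metallothionein promoter plus UAS-luciferase; compound 1 h, then 700 uM CuSO4 induction for 20 h at ambient temperature; inhibition read as reduced luminescence.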
TDP1 inh: blocks human tyrosyl-DNA phosphodiesterase 1; Q9NUW8; recombinant TDP1, AlphaScreen DNA substrate cleavage; Potency, µM (highest dose often 130 µM), for inactives: top-dose activity change, negative = inhibition, hits mostly inhibitors; actives 0.28% (n = 350,000); AID 485290; note: nearly all actives have a fitted effect of over 40% in size
Target sequence (Q9NUW8 whole entry, looked up): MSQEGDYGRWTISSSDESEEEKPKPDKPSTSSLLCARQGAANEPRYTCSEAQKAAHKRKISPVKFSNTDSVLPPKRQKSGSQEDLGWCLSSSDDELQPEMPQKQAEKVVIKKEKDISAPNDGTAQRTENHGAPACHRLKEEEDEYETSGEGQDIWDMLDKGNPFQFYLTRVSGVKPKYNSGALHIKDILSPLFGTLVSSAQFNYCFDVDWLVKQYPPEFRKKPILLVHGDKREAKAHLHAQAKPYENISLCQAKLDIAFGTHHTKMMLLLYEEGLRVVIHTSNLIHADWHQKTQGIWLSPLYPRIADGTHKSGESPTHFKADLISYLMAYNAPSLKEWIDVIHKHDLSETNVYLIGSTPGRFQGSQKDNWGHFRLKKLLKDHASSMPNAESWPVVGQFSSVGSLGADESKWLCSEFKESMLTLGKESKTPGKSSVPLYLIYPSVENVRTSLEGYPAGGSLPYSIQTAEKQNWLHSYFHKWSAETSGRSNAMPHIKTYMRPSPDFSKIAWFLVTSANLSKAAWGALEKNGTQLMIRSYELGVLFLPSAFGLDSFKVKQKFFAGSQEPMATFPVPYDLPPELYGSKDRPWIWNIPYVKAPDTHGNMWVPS
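Enzyme-compound mixtures sat 15 min at room temperature, followed by a 5 min reaction with 15 nM final substrate and 10 min with AlphaScreen beads. Recombinant human Tdp1 was used at 1 nM final.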
DT40 TDP1 no CPT: qHTS for Inhibitors of human tyrosyl-DNA phosphodiesterase 1 (TDP1): qHTS in cells in absence of CPT; DT40 Tdp1-/- hTDP1 cells, no CPT, ATP luminescence, 48 h; Potency, µM (top dose mostly 46.2 µM), inactives show at the highest dose activity change, negative = growth inhibition, most hits filed as inhibitors; actives 15% (n = 420,000); note: nearly all actives have a fitted effect of over 55% in size
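No-CPT arm: Tdp1-/-;hTDP1 DT40 cells (400/well) plus compounds, incubated ≥48 hr at 37 °C. Readout CellTiter-Glo luminescence.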
TDP1 cell CPT: DT40-hTDP1 cell growth loss with CPT. Potency, µM (doses to about 46.2 µM), inactives show at the top dose activity change, negative = growth inhibition, actives largely listed as inhibitors. actives 12% (n = 420,000). chicken DT40 Tdp1-/-;hTDP1 cells + 20 nM CPT, ATP luminescence, 48 h; note: nearly all actives have a fitted effect of over 55% in size
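Chicken DT40 Tdp1-/- cells stably complemented with human TDP1 were seeded at 400 cells/well in medium containing 20 nM camptothecin, exposed to pin-transferred compounds, and grown at 37 °C for at least 48 hr. Viability was read as ATP luminescence.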
Gal4-VP16 FLuc: counter-screen for ROR gamma inhibitors: Gal4-VP16 reporter; Drosophila S2 Gal4-VP16 UAS-luciferase, luminescence, 20 h; AID 2546; Potency, µM (highest dose often 53.6 µM), without a hit: at the highest dose activity, negative = inhibition, actives largely listed as inhibitors; actives 3.5% (n = 310,000);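 note: Gal4-VP16 expression switched on by copper sulfate through the metallothionein promoter; nearly all actives have a fitted effect of over 50% in size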
* = called active by the depositor; ? = inconclusive; / = not tested or not shown; [ ] = remark or other dose. Calls come from the whole dose curve; as a rule, active = well fitted curve in the direction sought with a large enough effect; inconclusive = small, poorly fitted or top-dose-only effect, or another doubt; inactive = no such curve, though single readings can be large; an effect the other way counts as inactive or inconclusive. % is set by controls: 0 for no effect and ±100 for the full control effect; potency is the fitted concentration of half-maximal effect.

SMILES	RORgamma inh	TDP1 inh	DT40 TDP1 no CPT	TDP1 cell CPT	Gal4-VP16 FLuc
CCNC(=O)c1ccccc1SCc1ccccc1	-18%	6%	-6%	-19%	-19%
COc1ccc(/C=C/c2sc3ccccc3[n+]2CCCCI)cc1OC	/	/	13µM*	7.9µM*	/
COc1ccc(OC)c(/C=N/n2c(C)nc3ccccc3c2=O)c1	/	/	-27%	-5%	/
Cc1nc(SCC(=O)Nc2ccc(OCc3ccccc3)cc2)n[nH]1	19%	6%	-3%	-16%	3%
Cn1c(-c2ccc(C(C)(C)C)cc2)n[nH]c1=S	3.2µM*	?	?	?	5.6µM*
CC(=O)Nc1ccc(S(=O)(=O)N2CCCN(S(=O)(=O)c3ccc(C)cc3)CC2)cc1	?	5%	?	?	-11%
O=C(CCCCCNC(=O)N1CCn2c1nc1ccccc12)N[C@@H](C(=O)O)c1ccccc1	0%	/	-5%	6%	3%
O=C(CSC1CC(=O)N(CCc2ccccc2)C1=O)Nc1ccc(Br)cc1 (configuration not stated)	-1%	1%	?	?	-12%
CCC(=O)N1CCc2cc(S(=O)(=O)CCC(=O)Nc3ccc(Cl)c(C(F)(F)F)c3)ccc21	/	0%	8.2µM*	16µM*	/
COc1ccc(C2=NN(C(=O)C(O)c3ccccc3)C(O)(C(F)(F)F)C2)cc1 (configuration not stated)	7%	/	?	-23%	-5%
COC(=O)c1c(-c2ccc(S(C)(=O)=O)cc2)sc2cc(OC)ccc12	/	-2%	21µM*	?	/
Cc1ccccc1OC1CCN(C(=O)c2cc(COc3ccccc3)on2)CC1	32%	-5%	-10%	-1%	26%
Cc1ccc(-c2nc(C(=O)NCc3ccc(Cl)cc3)c3n2CCCCC3)cc1	/	3%	/	/	/
COc1ccc(CCNc2ncnc3c2cnn3-c2ccc(C)c(Cl)c2)cc1	/	3%	?	21µM*	/
CC1=NN(c2nc(-c3ccc(C)cc3)cs2)C(=O)C1N=Nc1cccc(C)c1 (configuration not stated)	7.1µM*	7%	?	?	?
COc1ccc(CNC(=O)c2ccc(Cl)c(S(=O)(=O)N3CCOCC3)c2)cc1OC	/	-7%	7.3µM*	9.2µM*	/
CCOC(=O)c1c(-c2ccc(C)cc2)csc1NC(=O)CCSc1nnc2ccccn12	?	-3%	23µM*	23µM*	-29%
COC(=O)c1ccc(N2CCOCC2)c(NC(=O)c2cccs2)c1	-19%	1%	-11%	-15%	-18%
CC(C)[Si]1(C(C)C)OCC2OC(n3cnc4c(N)ncnc43)C(N)C2O[Si](C(C)C)(C(C)C)O1 (configuration not stated)	/	/	12µM*	13µM*	/
Fc1ccc(-n2cc(-c3ccccc3)c3c(NCCc4ccccc4)ncnc32)cc1	/	0%	?	?	/
CCOC(=O)C1=CC[C@@H](c2cccc(Br)c2)N(S(=O)(=O)c2ccc(F)cc2)[C@H]1c1cccc(Cl)c1	/	/	10µM*	21µM*	/
Cc1cc(S(=O)(=O)n2cnc3cc([N+](=O)[O-])ccc32)ccc1Cl	0%[10 µM]	3%	-6%	-19%	1%
Cc1c(OC(C)C(=O)NC2CC(C)(C)NC(C)(C)C2)ccc2c3c(c(=O)oc12)CCC3 (configuration not stated)	-19%	-5%	3%	-16%	-2%
FC(F)C(F)(F)Oc1cccc(Nc2nccn3c(-c4cccc5cccnc45)cnc23)c1	/	/	23µM*	26µM*	/
CNC(=S)N/N=C/c1c(C)cccc1Cl	2.2µM*	8%	?	?	4µM*
SMILES	RORgamma inh	TDP1 inh	DT40 TDP1 no CPT	TDP1 cell CPT	Gal4-VP16 FLuc
COc1ccc(-c2noc(N3CCC(C(=O)Nc4ccc(OC)c(OC)c4)CC3)n2)cc1	-30%	4%	-13%	-2%	-10%
O=C(Nc1nc(-c2ccccc2)ns1)c1ccc(Cl)cc1	/	-1%	-30%	?	/
CCC1C/C(=C\c2cccnc2)C(=O)/C(=C/c2cccnc2)C1 (configuration not stated)	5.6µM*	3%	4.6µM*	3.3µM*	1.8µM*
Cc1nc2ncccn2c1-c1csc(Nc2ccc(S(N)(=O)=O)cc2)n1	10%	/	5%	37%	-5%
COc1cc(CN2C(=O)C(C)ON=C2c2ncccc2C)cc(OC)c1 (configuration not stated)	/	/	-5%	-11%	/
Cc1ccc(-c2csc(NC(=O)c3cccc(S(=O)(=O)N4CCN(C)CC4)c3)n2)cc1	-6%	1%	18µM*	?	-11%
COc1ccc(CCNc2ncnc3c2cnn3-c2cccc(Cl)c2)cc1	/	3%	26µM*	?	/
COc1ccc(C2c3c(n(C)c4ccccc34)C(=O)N2CC(=O)Nc2ccccc2F)cc1 (configuration not stated)	/	3%	?	16µM*	/
Nc1cc(S(=O)(=O)Nc2cc(Cl)ccc2Cl)ccc1N1CCCC1	20%	11%	-10%	?	-11%
O=C(NC1CCCC1)C(=O)N(Cc1cccnc1)C(C(=O)NCc1ccco1)c1ccccc1F (configuration not stated)	2%	1%	6%	-3%	2%
Cc1ccc(C(=O)/C=C/c2ccc3c(c2)OCCO3)c(O)c1	-32%	7%	?	?	-23%
COC(=O)c1cc(NC(=O)CN(c2cccc(OC)c2)S(=O)(=O)c2ccccc2)ccc1Cl	15%	3%	16µM*	?	-8%
CC12CN3CC(C)(CN(C1)C3c1ccccc1F)C2 (configuration not stated)	4%	3%	12%	17%	-2%
CC1(Cc2cc(Cl)ccc2C(F)(F)F)C(=O)Nc2ccc(S(=O)(=O)NC3CCCCC3)cc21 (configuration not stated)	/	/	?	26µM*	/
COc1ccc(NS(=O)(=O)c2cc(NC(=O)c3ccc(=O)[nH]c3)ccc2N2CCOCC2)cc1	-2%	3%	-2%	14%	-6%
Cc1ccc(/C=C/c2onc(C)c2S(=O)(=O)N2CCC(C(=O)Nc3cc(F)ccc3F)CC2)cc1	/	-8%	-21%	?	/
CCOC(=O)C1=C(COC(=O)c2cccc(NC(C)=O)c2)NC(=O)NC1C (configuration not stated)	/	/	-28%	?	/
Cc1ccc(NC(=O)Cn2cc(C(=O)c3ccco3)c3ccccc32)cc1C	/	2%	18µM*	?	/
NC(Cc1ccc(Cl)cc1)c1csc(Nc2ccc(-c3ccccc3)nn2)n1 (configuration not stated)	/	/	-90%	6.5µM*	/
COc1cc(/C=C/C(=O)OCC(=O)NCCc2ccccc2)cc(OC)c1OC	-9%	-2%	-4%	1%	4%
COc1ccccc1-c1ccc(SCc2ccc(C)cc2)nn1	?	-6%	15µM*	?	21%
O=C(COC(=O)/C=C/c1cccc(Br)c1)NCc1ccco1	/	1%	2%	3%	/
COc1ccc(N2CCCCn3c2nc2c3c(=O)[nH]c(=O)n2C)cc1	?	2%	-12%	0%	8%
COC(=O)[C@@]1(Cc2ccc(F)cc2)[C@@H]2C(=CC(=O)[C@H]2CC(=O)C(=O)N2CCCC2)CN1C(=O)c1ccccc1	14µM*	8%	/	/	?
